Screens deposited in PubChem BioAssay by several laboratories.
Rows were chosen to be rich in hits. Some 4.6% of all compounds tested hit in one or more screens of this group.
V-ATPase pHluor: alters yeast V-ATPase proton transport. S. cerevisiae, pHLuorin cytosolic pH fluorescence. response, % at 10 µM. hit rate 0.37% among 350,000. AID 504577; in the data active = response mostly above about 7.3%, no sharp cut-off; inactive = mostly below about 5.4%; note: actives read high
tim10-1 inh: tim10-1 yeast growth inhibition; S. cerevisiae tim10-1 ts strain growth, BacTiter-Glo, 24 h; inhibition, % at 20 µM; hit rate 2.2% among 330,000; AID 463190;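 active = inhibition of at least 40%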;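 note: mutant grown at 25 °C; 0% = DMSO wells with yeast and 100% = wells holding no yeast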
TIM10 inh: growth inhibitors of TIM10 yeast strain; inhibition, % at 10 µM; S. cerevisiae TIM10 strain growth, BacTiter-Glo luminescence, 24 h; hit rate 1.4% among 330,000; AID 463195;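 active = inhibition of 40% or more at the single tested concentration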;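 note: wild-type TIM10 isogenic control strain grown at permissive 25 °C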
SKKanGAS inh: inhibitors of SKKanGAS S. pyogenes growth in kanamycin (SK-promoter or general growth effect); BacTiter-Glo, 6 h; inhibition, % at 7.5 µM; hit rate 1.3% among 300,000;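 active = mean replicate score, as percent of positive control median, at least 50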;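 note: strain carries kanamycin resistance gene driven by streptokinase promoter and grows in 40 µg/ml kanamycin; loss of luminescence reflects streptokinase promoter inhibition or plain growth inhibition; 0% = median of DMSO wells and 100% = positive control at its reference dose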
PfHsp90 set2: growth inhibition of yeast expressing Plasmodium Hsp90. S. cerevisiae expressing PfHsp90, BacTiter-Glo ATP, 48 h; yeast lacking PDR1 and PDR3 efflux regulators. inhibition, % at 9.4 µM. hit rate 0.32% among 310,000. AID 504621;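 active = every replicate shows inhibition above about 80%, whatever the replicate mean, limit read from the data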;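 note: 0% = DMSO neutral controls and 100% = 20 µM radicicol positive controls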
tim23-1 inh: growth inhibitors of tim23-1 mutant yeast. hit rate 1.3% among 330,000. inhibition, % at 20 µM. S. cerevisiae tim23-1 growth, BacTiter-Glo luminescence, 24 h;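 active = growth inhibition of the mutant yeast at or above 50%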;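 note: temperature-sensitive mutant grown at 25 °C; plate controls were DMSO-treated mutant yeast for no effect and medium wells lacking yeast for full effect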
tim10-1 confirm: confirmation of tim10-1 mutant yeast growth inhibitors. AID 463213. hit rate 56% among 7,400. S. cerevisiae tim10-1 ts strain growth, BacTiter-Glo, 24 h. inhibition, % at 20 µM. shares compounds with tim10-1 inh;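 active = inhibition of yeast growth at or above a set limit in either of two repeat tests at 20 µM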;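 note: tim10-1 mutant grown at permissive 25 °C to find synthetic lethal compounds; 0% = DMSO yeast wells and 100% = medium wells without yeast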
TIM10 conf: confirmation of TIM10 yeast growth inhibitors; shares compounds with TIM10 inh; S. cerevisiae tim10 strain growth, BacTiter-Glo luminescence, 24 h; inhibition, % at 10 µM; hit rate 63% among 4,600;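 active = inhibition of yeast growth at or above a set limit in either of two replicates at 10 µM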;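 note: this counterscreen used the strain with wild-type TIM10; 0% = yeast with DMSO and 100% = medium wells lacking yeast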
tim23-1 conf: tim23-1 yeast growth inhibition, confirmed; hit rate 83% among 4,400; inhibition, % at 20 µM; shares compounds with tim23-1 inh; AID 463218; S. cerevisiae tim23-1 growth, BacTiter-Glo luminescence, 24 h;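 active = inhibition above about 39% in either of two replicate wells at 20 µM, limit read from the data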;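 note: temperature-sensitive tim23-1 mutant grown at 25 °C; 0% = DMSO wells with yeast and 100% = medium wells without yeast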
Active calls of the source: *.

Screening CC(C)C(c1nnnn1C1CCCC1)N1CCc2ccccc21 (stereo not drawn) returned V-ATPase pHluor 9.1, tim10-1 inh 36.2, TIM10 inh 13.7, PfHsp90 set2 -38.7 and tim23-1 inh 39.1.
Screening CCc1ccc2c(CC(=O)NNC(=O)c3ccncc3)coc2c1 returned V-ATPase pHluor 1.0, tim10-1 inh -13.5, TIM10 inh -2.8, PfHsp90 set2 0.4 and tim23-1 inh 0.9.
`Cc1ccc(CNC(=O)c2ccc([N+](=O)[O-])o2)cc1` gave V-ATPase pHluor -2.9, tim10-1 inh 62.2*, TIM10 inh 66.9*, SKKanGAS inh 56.2*, PfHsp90 set2 7.7, tim23-1 inh 64.0*, tim10-1 confirm 57.4*, TIM10 conf 40.5* and tim23-1 conf 54.1*.
O=C(NCCN1CCN(Cc2ccccc2)CC1)c1ccc(CS(=O)(=O)c2ccc(Br)cc2)o1 was read as V-ATPase pHluor 3.8, tim10-1 inh 13.9, TIM10 inh -0.8, SKKanGAS inh -0.4, PfHsp90 set2 -14.4 and tim23-1 inh -1.1.
O=C(Cn1nnc(-c2ccccc2)n1)OCc1ccccc1 was read as V-ATPase pHluor 0.1, tim10-1 inh 25.4, TIM10 inh -0.4, SKKanGAS inh -2.6, PfHsp90 set2 -17.5 and tim23-1 inh 8.8.
For COc1cc(SC)ccc1C(=O)Nc1ccc(Br)cn1 the results were V-ATPase pHluor 2.4, tim10-1 inh 7.0, TIM10 inh -9.4, SKKanGAS inh -20.5, PfHsp90 set2 -8.8 and tim23-1 inh 0.4.
Screening O=C(O)CC1(CC(=O)Nc2ccc(F)c(Cl)c2)CCCCC1 returned V-ATPase pHluor -3.9, tim10-1 inh 6.5, TIM10 inh 1.3, SKKanGAS inh -1.6 and tim23-1 inh 15.4.
CCOC(=O)C1=C(SCC)c2cc3c(n2C1=O)CCCC3 was read as V-ATPase pHluor -6.5, tim10-1 inh 65.2*, TIM10 inh 58.6*, PfHsp90 set2 24.7, tim23-1 inh 59.0*, tim10-1 confirm 48.1*, TIM10 conf -12.2 and tim23-1 conf 60.9*.
Screening CCSc1ncc(/C=N/Nc2ccc(Cl)cc2)n1C returned V-ATPase pHluor 0.3, tim10-1 inh 45.9*, TIM10 inh -29.2, SKKanGAS inh 4.0, tim23-1 inh 70.0*, tim10-1 confirm 5.5 and tim23-1 conf 62.8*.
Screening CCSc1nnc(N2C(=O)c3ccc(C(=O)c4ccc(C(=O)O)cc4)cc3C2=O)s1 returned V-ATPase pHluor -2.4, tim10-1 inh -10.4, TIM10 inh -14.2, SKKanGAS inh 6.0, PfHsp90 set2 3.0 and tim23-1 inh 1.7.
`CCCCCCCCCC[N+](C)(C)CC/C=C1/c2ccccc2Sc2ccc(Cl)cc21` gave V-ATPase pHluor 1.6, tim10-1 inh 98.0*, TIM10 inh 83.3*, SKKanGAS inh 94.9*, PfHsp90 set2 105.8*, tim23-1 inh 91.8*, tim10-1 confirm 96.8*, TIM10 conf 86.4* and tim23-1 conf 94.4*.
`COc1ccc(/C=C/c2nc3ccccc3n2C)cc1` gave V-ATPase pHluor 3.8, tim10-1 inh 56.8*, TIM10 inh 70.2*, SKKanGAS inh 66.0*, PfHsp90 set2 22.0, tim23-1 inh 66.0*, tim10-1 confirm 49.2*, TIM10 conf 67.3* and tim23-1 conf 46.6*.
For CCN(C[C@H]1N[C@@](CC)(C(=O)OC)[C@H]2C(=O)N(C)C(=O)[C@@H]12)C(=O)Nc1ccc(C)cc1 the results were V-ATPase pHluor 5.3, tim10-1 inh 12.9, TIM10 inh -9.0, PfHsp90 set2 0.2 and tim23-1 inh 10.3.
O=C(/C=C/c1ccccc1O)c1ccco1 was read as V-ATPase pHluor -3.4, tim10-1 inh 43.7*, TIM10 inh 39.5, SKKanGAS inh -8.7, PfHsp90 set2 20.2, tim23-1 inh 51.9*, tim10-1 confirm 34.6* and tim23-1 conf 50.2*.
O=C(N/N=C\c1ccc([N+](=O)[O-])s1)c1cncc(Br)c1 was read as V-ATPase pHluor -3.9, tim10-1 inh 45.3*, TIM10 inh 54.6*, SKKanGAS inh 6.5, PfHsp90 set2 2.8, tim23-1 inh 68.7*, tim10-1 confirm 34.8*, TIM10 conf 51.3* and tim23-1 conf 69.1*.
For CC1=NN(c2ccccc2)C(=O)/C1=C\c1ccc(Br)s1 the results were V-ATPase pHluor -2.0, tim10-1 inh 42.0*, TIM10 inh 39.0, SKKanGAS inh -20.3, PfHsp90 set2 20.2, tim23-1 inh 56.7*, tim10-1 confirm 39.2* and tim23-1 conf 66.7*.
For CCOC(=O)/C=C/C(=O)OCC(=O)Nc1ccc(Cl)cc1Cl the results were V-ATPase pHluor 0.1, tim10-1 inh 47.5*, TIM10 inh 29.8, SKKanGAS inh 2.7, PfHsp90 set2 -1.3, tim23-1 inh 53.5*, tim10-1 confirm 45.7* and tim23-1 conf 73.4*.
For Cc1ccc(-c2nnc(C)c(N3CCCC3)n2)cc1 the results were V-ATPase pHluor -1.4, tim10-1 inh 42.2*, TIM10 inh 28.8, SKKanGAS inh -0.7, PfHsp90 set2 19.9, tim23-1 inh 54.4*, tim10-1 confirm 25.1 and tim23-1 conf 68.7*.
COC(=O)c1ccc(Cn2cnc3c(sc4nc(N5CCOCC5)c5c(c43)CCCC5)c2=O)o1 was read as V-ATPase pHluor -6.7, tim10-1 inh 19.3, TIM10 inh 0.0, SKKanGAS inh 29.1, PfHsp90 set2 -2.0 and tim23-1 inh 8.1.
For CCC1=NN2C(=N)/C(=C\c3cccn3-c3c(C)cccc3C)C(=O)N=C2S1 the results were V-ATPase pHluor 9.1, tim10-1 inh 33.0, TIM10 inh 38.4, SKKanGAS inh 44.3, PfHsp90 set2 -66.2 and tim23-1 inh 40.4.
Screening N#CC1=C(N)OC(c2ccccc2)=C(C#N)C1c1ccc2c(c1)OCO2 (stereo not drawn) returned V-ATPase pHluor -1.3, tim10-1 inh 62.4*, TIM10 inh 82.2*, SKKanGAS inh -2.0, PfHsp90 set2 -34.5, tim23-1 inh 71.9*, tim10-1 confirm 56.4*, TIM10 conf 70.8* and tim23-1 conf 74.6*.
For COc1ccc(CCNc2oc(-c3ccco3)nc2C#N)cc1 the results were V-ATPase pHluor -1.3, tim10-1 inh 42.4*, TIM10 inh 52.0*, SKKanGAS inh -0.2, PfHsp90 set2 -12.5, tim23-1 inh 64.1*, tim10-1 confirm -5.2, TIM10 conf 36.9* and tim23-1 conf 67.9*.
Screening CC1CCCC(C)N1C(=O)c1cccc2c1-c1ccccc1/C2=N/O (stereo not drawn) returned V-ATPase pHluor -2.3, tim10-1 inh 42.5*, TIM10 inh 25.6, PfHsp90 set2 -3.2, tim23-1 inh 50.0*, tim10-1 confirm 38.9* and tim23-1 conf 43.9*.
